DAX1 inh-1 – DAX1 (NR0B1) inhibitors on StAR promoter, primary screen, cell-based, luminescence, SF-1 (NR5A1), full-length DAX-1 | actives 1.1% (n = 370,000) | inhibition, % at 6.8 µM | HEK293T StAR-luciferase reporter, SF-1/DAX-1 repression relief;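 active means inhibition above the mean over all tested compounds plus 3 SD, cut at about 3.6% in these data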;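 further: higher inhibition means more luminescence from relief of DAX-1 repression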
hgDAF12 agonist – H. glycines DAF-12 receptor agonists, primary screen, cell-based, luminescence, HEK293, GAL4 fusion, UAS-luciferase; HEK293 GAL4-hgDAF12 UAS-luciferase reporter, agonist luminescence; normalized to butyrate control; activation, % at 6.8 µM; actives 1.8% (n = 370,000);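 active means activation above a cutoff set at the mean of all screened compounds plus 3 SD, cut at about 10% in these data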
DAX1 inh-2 – DAX1 (NR0B1) inhibitors, primary screen, cell-based, HEK293, Gal4-DAX1, luciferase luminescence. Nuclear receptor subfamily 0 group B member 1 (Homo sapiens), P51843. HEK293 Gal4-DAX1 luciferase reporter. inhibition, % at 6.75 µM. actives 0.99% (n = 340,000);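 active means inhibition above the mean over all tested compounds plus 3 SD, cut at about 4.2% in these data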;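 further: inhibition shows as a rise in luminescence from relieved DAX1 repression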
hcDAF12 agonist – H. contortus DAF-12 nuclear receptor activators, primary screen, cell-based, luminescence, HEK293, lit1-tk-luc reporter; HEK293 hcDAF-12 lit1-tk-luc reporter; 0% DMSO, 100% Δ7-dafachronic acid; activation, % at 6.8 µM; actives 1.4% (n = 370,000);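 active means activation above the mean of all tested compounds plus 3 SD, cut at about 5.5% in these data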
ssDAF12 agonist – S. stercoralis DAF-12 nuclear receptor activators, primary screen, cell-based, luminescence, HEK293, GRIP1 co-expression, lit1-tk-luc; Nuclear hormone receptor DAF-12 (Strongyloides stercoralis); HEK293 ssDAF-12/GRIP1 lit1-tk-luc reporter; % of 3 µM dafachronic acid response; activation, % at 6.8 µM; actives 1% (n = 370,000); AID 652126, 2013;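 active means activation above the mean over all tested compounds plus 3 SD, cut at about 0.9% in these data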
hgDAF12 conf – H. glycines DAF-12 receptor agonists, confirmation, cell-based, luminescence, HEK293, GAL4-LBD fusion; shares compounds with hgDAF12 agonist; HEK293 GAL4-hgDAF12 luciferase reporter, agonist mode; percent of butyrate response; activation, % at 6.8 µM; actives 80% (n = 3,300); AID 743050, 2013;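 active means mean activation over triplicate wells above the hit cutoff derived from the earlier primary screen, cut at about 11% in these data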
LXRb DAF12 ctr – LXR agonists, Gal4 luciferase reporter, confirmation, counter-screen for hgDAF-12 agonist project, cell-based, luminescence, HEK293, H. glycines campaign; activation, % at 6.8 µM; shares compounds with hgDAF12 agonist; 24 h; 3,300 tested, under 10 active;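 active means mean activation of the triplicate above a set limit carried over from the primary screen, none filed active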
Target sequence (P55055 whole entry, looked up, the tested form may be a part): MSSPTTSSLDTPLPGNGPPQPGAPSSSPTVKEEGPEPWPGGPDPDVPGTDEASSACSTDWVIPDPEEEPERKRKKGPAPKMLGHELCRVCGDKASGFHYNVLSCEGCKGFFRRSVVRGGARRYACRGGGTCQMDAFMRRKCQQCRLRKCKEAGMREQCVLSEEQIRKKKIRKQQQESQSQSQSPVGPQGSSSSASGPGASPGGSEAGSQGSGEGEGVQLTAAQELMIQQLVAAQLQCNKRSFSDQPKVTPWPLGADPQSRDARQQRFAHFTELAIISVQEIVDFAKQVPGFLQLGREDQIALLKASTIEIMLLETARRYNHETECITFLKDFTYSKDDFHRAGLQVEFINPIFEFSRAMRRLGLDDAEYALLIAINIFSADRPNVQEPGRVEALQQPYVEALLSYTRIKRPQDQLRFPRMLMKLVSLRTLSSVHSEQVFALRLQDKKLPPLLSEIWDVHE
Hits are given with their value; n = inactive; x = no result shown. Shown are actives, neighbours in structure and some others; about 4.1% of the full set was active somewhere.

SMILES	DAX1 inh-1	hgDAF12 agonist	DAX1 inh-2	hcDAF12 agonist	ssDAF12 agonist	hgDAF12 conf	LXRb DAF12 ctr
C(=C\c1nc(-c2ccncc2)no1)/c1ccccc1	n	n	n	n	n	x	x
CN1CC(=O)N2[C@H](c3ccc4c(c3)OCO4)c3[nH]c4ccccc4c3C[C@@H]2C1=O	n	49	n	n	n	n	n
CN(C)c1ccc(/C=N/N=C/c2ccccc2O)cc1	n	15.6	n	n	1.9	n	n
COc1ccc(/C=C/C(=O)NC(=S)NNC(=O)c2cccs2)cc1	n	13	n	n	n	n	n
C/C(=N\NC(=O)Cc1cc(=O)[nH][nH]1)c1ccc([N+](=O)[O-])cc1	n	n	x	n	n	x	x
O=C(O)c1ccc(N=Nc2c(O)[nH]c3cc(Cl)ccc23)cc1	3.7	17.0	6.4	n	n	19.3	n
CC(=O)c1sc(-c2ccc(Cl)cc2)nc1C	n	n	n	n	n	x	x
Cc1cccnc1NC(=O)Nc1ccccc1	n	n	n	n	n	x	x
CC(=O)c1c(C)[nH]c(C(=O)Nc2ccccc2C)c1C	x	n	x	n	n	x	x
O=C(Nc1ccc(N2CCCCCC2)cc1)c1ccccc1Cl	n	17	n	n	n	19	n
Cc1nc(Nc2ncc(C(=O)Nc3c(C)cccc3Cl)s2)cc(N2CCN(CCO)CC2)n1	4.4	15.1	x	n	n	n	n
Cc1ccc(S(=O)(=O)c2nc(Nc3ccccc3N3CCOCC3)sc2Cl)cc1	n	n	n	n	n	x	x
CCN(CC)c1ccc(NC(=O)CSc2nnc(-c3ccc(Cl)cc3)n2Cc2ccco2)cc1	n	n	x	n	n	x	x
N#CCCCc1cn(-c2nc3ccccc3s2)nn1	4.0	14	x	n	n	13	n
COc1cc(/C=N/O)ccc1OCc1ccc(C(=O)O)cc1	n	13.3	n	n	n	15.8	n
CS(=O)(=O)Oc1ccc(/C=C2\C(=N)N3N=C(CC(=O)N4CCOCC4)SC3=NC2=O)cc1Cl	n	n	n	n	n	x	x
O=C(CSc1nc2ccccc2[nH]1)c1ccccc1F	n	16	n	5.8	n	12	n
CCOC(=O)CNC(=O)CSc1nnc(NC(=O)c2ccc3c(c2)OCO3)s1	n	n	n	n	n	x	x
O=C(CSc1ccc(F)cc1)Nc1ccc(Br)cc1	n	15.7	n	n	n	11.6	n
O=C(O)c1ccc(-c2nc(-c3ccccc3)cs2)cc1	n	13	6.5	n	n	n	n
NC(=O)c1ccc(-c2noc(-c3ccccc3F)n2)cc1	n	15.1	n	5.6	n	13.3	n
NC(=O)CSc1nc2sc(-c3ccccc3)cc2c(=O)n1N	n	n	n	n	n	x	x
Cc1ccsc1/C=N/NC(=O)c1ccc2ccccc2c1	n	13.6	n	n	n	11.3	n
COc1ccc(C(=O)c2[nH]c(N)c(C(=O)NCCc3c[nH]c4ccccc34)c2-c2ccccc2Br)cc1	n	n	x	n	n	x	x
COC(=O)[C@@]12CCCCC3=C1N(CCC3)C(=O)[C@H]2CC(=O)N1CCN(C(=O)c2ccco2)CC1	n	n	x	n	n	x	x
SMILES	DAX1 inh-1	hgDAF12 agonist	DAX1 inh-2	hcDAF12 agonist	ssDAF12 agonist	hgDAF12 conf	LXRb DAF12 ctr
COc1cccc(C(=O)Nc2ccc3c(c2)OCO3)c1OC	n	13.9	n	5.8	n	14.2	n
CC[C@H](CCCCCC#N)CCC(=O)N(c1ccccc1)c1ccccc1	n	n	x	n	n	x	x
COc1ccc(C(=O)NC(=S)N2CCC(C)CC2)cc1Br	n	31.7	n	n	n	n	n
C=CCN=Cc1sc2ccc(OCC)cc2c1O	n	14	x	5.6	n	n	n
O=C(Nc1ccc(/C=C/c2nc3ccccc3o2)cc1)c1c(F)cccc1F	n	16	n	n	n	19	n
c1cn2cc(-c3ccc4c(c3)OCO4)nc2s1	4.3	16.2	n	6.5	1.6	15.6	n
Clc1ncnc2c1oc1ccccc12	n	18.6	n	6.2	1.6	16.5	n
CCOc1cc(C2NN=C(c3ccc(C)cc3)S2)ccc1O (stereo not drawn)	n	14.3	n	n	n	15.7	n
CCOC(=O)[C@@H]1CSCCS(=O)(=O)N1Cc1ccccc1	n	n	x	n	n	x	x
CCCCCCN1CCS(=O)(=O)N(Cc2ccccc2)C(C(=O)OC)C1 (stereo not drawn)	n	n	x	n	n	x	x
CC(C)(C)c1ccc(OCCn2ccccc2=O)cc1	n	15.6	n	6.2	n	17.3	n
O=C(Nc1cc(Br)ccc1O)c1cc(-c2ccccc2)on1	n	n	n	n	n	x	x
O=c1cc(-c2ccccc2)[nH]n1-c1nc2ccccc2s1	n	n	n	n	n	x	x
CCOC(=O)CSc1nc2cccnc2n1C	n	n	n	n	n	x	x
Cc1cc2nc(C(C)(C)C)c(Cc3cccc(Cl)c3)n2c(C)c1Br	n	n	x	n	n	x	x
COc1ccc(/C=C/C2=NNC(=O)CC2)cc1	n	13.8	n	n	n	n	n
COc1cccc(CNC(=O)[C@H]2CCCN2C(=O)[C@H]2CCCN2C(=O)c2cccc3ccccc23)c1	n	n	x	n	n	x	x
Cc1ccc2nc(-c3ccc(NC(=O)CN4C(=O)NC(C)(c5ccc(OC(F)F)cc5)C4=O)cc3)sc2c1 (stereo not drawn)	n	15	n	5.8	n	14	n
O=C(Nc1ccc(-c2cn3ccsc3n2)cc1)C1CCCC1	n	16.2	n	n	n	18.1	n
COc1cc(/C=N/NS(=O)(=O)c2ccc3ccccc3c2)ccc1OCc1ccc(C(=O)O)cc1	n	15.5	n	n	n	12.7	n
O=C(Nc1ccccc1C(F)(F)F)c1cc(-c2cccc(O)c2)on1	n	n	n	n	n	x	x
COc1ccc(C(=O)c2cc3cccc(OC)c3o2)cc1	n	19	n	n	n	14	n
CC(=O)Nc1nc2c(F)cccc2s1	n	n	n	n	n	x	x

Compound activity deposited in PubChem by The Scripps Research Institute Molecular Screening Center.
